# Experimental data taken from PubChem BioAssay AID1578 (Sanford-Burnham Center for Chemical Genomics, 2009).
# The whole screen tested about 290,000 compounds, of which about 3,000 (1%) were called active. This excerpt belongs to a sample that is enriched for actives. A number with no mark means an inactive call. Rule as the data show it: active = inhibition mostly above about 36% (no sharp cut-off); inactive = mostly below about 34%.
# Experiment: NOD1 signaling inhibitors, primary screen, cell-based, luminescence, uHTS (AID 1578);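 also: HEK-293T reporter cells stimulated with the NOD1 agonist gamma-tri-DAP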
# Conditions: NOD1-driven NF-kB luciferase reporter cells, at 4 µM, stronger effect = higher value
row,Compound,inhibition
1,Cc1cc(S(=O)(=O)Nc2ccc3cn[nH]c3c2)c(C)cc1Cl,-20.3%
2,COc1ccc(C2C(C#N)=C(N)OC3=C2C(=O)CCC3)cc1Cn1nc(C)c([N+](=O)[O-])c1C (stereo not given),-8.7%
3,Cc1cc(C)n2nc(C(=O)N3CCN(c4ccc([N+](=O)[O-])cc4)CC3)nc2n1,-21.8%
4,CC1CCc2cc(F)ccc2N1C(=O)CSc1nnc2c(n1)[nH]c1ccc(F)cc12 (stereo not given),25.7%
5,CCCC(=O)NC(=S)Nc1cccc(Cl)c1N1CCCCC1,-26.4%
6,Cc1oc(-c2cccc(F)c2)nc1CN1CCCCC1CCn1cccn1 (stereo not given),-32%
7,CN(C)CCNC(=O)/C(=C/c1ccc(-c2cccc([N+](=O)[O-])c2)o1)NC(=O)c1ccccc1,4.2%
8,Cc1ccc(C(=O)NC(=S)N2CCN(c3cc(C)ccc3C)CC2)cc1,55.1% (active)
9,CNC(=S)N/N=C/c1cc(C)ccc1C,-38.3%
10,Cc1ccc(CN(C(=O)c2ccc([N+](=O)[O-])cc2)C2CCS(=O)(=O)C2)o1 (stereo not given),-50%
11,CC1Cc2ccccc2N1c1ncnc(N)c1[N+](=O)[O-] (stereo not given),96.2% (active)
12,O=C(CC1C(=O)NCCN1Cc1ccc(-c2ccccc2)cc1)NCCCn1cccn1 (stereo not given),-27.9%
13,C=CCc1c(OC(C)=O)c2ccccc2n(C)c1=O,-38%
14,COc1ccc(-c2nc3c4c(ncn3n2)-c2ccccc2CC42CCCC2)cc1,-3.6%
15,CC(Sc1cccc[n+]1[O-])C(=O)Nc1ccc([N+](=O)[O-])cc1Cl (stereo not given),-22.4%
16,CCC(=O)NC(C)C(c1cccs1)N1CCN(Cc2ccccc2)CC1 (stereo not given),-18.4%
17,O=C(Nc1cccc(S(=O)(=O)NC2=NCCC2)c1)C1CCC1,-32.4%
18,CCCc1nc2c([nH]1)c(=O)n(C)c(=O)n2C,-7.1%
19,CN(Cc1ccccc1F)c1nc(-c2cccs2)nc2ccccc12,67.9% (active)
20,COc1cc(/C=c2\sc3nc(-c4ccncc4)nn3c2=O)ccc1OC(C)=O,-18.6%
21,CN(Cc1ccccc1)S(=O)(=O)c1nnc(NC(=O)c2ccccc2)s1,1.1%
22,CC(=O)Nc1ccc(NC(=O)/C=C/c2cccc(C(F)(F)F)c2)cc1,-14.7%
23,CCN1CCN(C(=O)COCc2cc(-c3ccc4c(c3)OCO4)on2)CC1,-17.7%
24,Cc1ccc(NS(=O)(=O)c2ccc(-c3cnc(C4CC4)o3)cc2)cc1,37.3%

row,Compound,inhibition
1,Cc1nnc(NC(=O)c2sc3ccccc3c2Cl)s1,-46.1%
2,CCCCNC(=O)[C@@H]1CSC2c3ccccc3C(=O)N21 (stereo not given in full),-0.2%
3,Cc1nc([N+](=O)[O-])c(Br)n1CC(=O)c1ccccc1,28.9%
4,CCCCCCc1cc2cc(C(=O)Nc3ccccc3OC)c(=O)oc2cc1O,-4.9%
5,COCCC(=O)N1CCC(Oc2ccc(C(=O)N3C[C@H]4CC[C@H]3C4)cc2)CC1,-33%
6,CCc1oc2ccccc2c1C(=O)c1cc(Br)c(O)c(Br)c1,87.3% (active)
7,CCCS(=O)(=O)N1CCCC(C(=O)Oc2ccc(OC)cc2)C1 (stereo not given),-5.5%
8,CC(c1ccco1)N(C(=O)C12CC3(C)CC(C)(CC(C)(C3)C1)C2)c1ccccn1 (stereo not given),-2%
9,CCCCCCc1cc2cc(C(=O)Nc3cccc(OC)c3)c(=O)oc2cc1O,59.9%
10,C(=N\Nc1nc2ccccc2[nH]1)/c1ccccn1,59.4% (active)
11,Cc1ccc(CN(Cc2cc3cc(C)ccc3[nH]c2=O)C(=O)N2CCOCC2)cc1,-1.5%
12,CCCCC(=O)Nc1cc(NC(=O)CC)ccc1Cl,-13.8%
13,COc1ccccc1C1CCN(Cc2ccc(C)cc2)CC1,4.9%
14,Cc1ccc(Cn2c3ccccc3c3cn[nH]c(=O)c32)cc1,59.1% (active)
15,COc1ccc(N2CCN(C(=O)c3cc(=O)c4cc(C)c(C)cc4o3)CC2)cc1,-10.3%
16,O=C(/C(=C/O)N=Nc1ccccc1)c1cccs1,-9.4%
17,CC(=O)N(C)c1cccc(-c2ccc3nnc(C)n3n2)c1,-5.9%
18,CCOCCCNc1ncnc2c1[nH]c1ccccc12,19.9%
19,CCc1nnc(NC(=O)CCC(=O)NC2CCCc3ccccc32)s1 (stereo not given),-15.7%
20,O=C(CCc1nc(-c2ccc(Cl)cc2)no1)NC1CCCCC1,-5.8%
21,C=CCc1cc(Cl)ccc1OCCNCCCOC,-15.8%
22,COc1ccc(NS(=O)(=O)c2cccc(C(=O)OCC(=O)NC3CC3)c2)cc1,7.3%
23,O=C(c1ccccn1)c1conc1C(=O)c1ccc(Br)cc1,0.5%
24,O=C1/C(=C/c2ccc([N+](=O)[O-])cc2)C=C(c2ccccc2)N1c1ccccc1,-31.4%

row,Compound,inhibition
1,CCOC(=O)CNC(=O)C1Cc2ccccc2CN1S(=O)(=O)c1cccs1 (stereo not given),-33%
2,O=C(O)/C=C/C(=O)NC1CCS(=O)(=O)C1 (stereo not given),99.9% (active)
3,C/C(N)=C(/C#N)C(=O)COC(=O)CC12CC3CC(CC(C3)C1)C2,14.9%
4,O=S(=O)(c1cccs1)N1CN(Cc2ccc(F)cc2)c2nc3ccccc3nc21,6.3%
5,COc1cc(/C=C2\SC(=S)NC2=O)ccc1OS(=O)(=O)c1ccccc1,4.1%
6,O=C(Nc1ccc2c(c1)nc1n2CCN(Cc2ccccc2)C1)c1cccs1,89.9% (active)
7,Cc1nc(SCC(=O)N2CCCCC2)c2c(C)c(C)sc2n1,-15.5%
8,CCOP(=O)(OCC)C(NC(=O)Nc1ccccc1)c1ccccc1 (stereo not given),-11.6%
9,Oc1ccc(Br)cc1-c1ccnn1-c1ccccc1,82.1% (active)
10,Cn1nccc1C(=O)N1CCN(c2cccc(C(F)(F)F)c2)CC1,-2.5%
11,CCCC(=O)OC/C(O)=C(\C#N)c1nc2ccccc2[nH]1,105% (active)
12,Cc1ccc(C)c(C(=O)CN2Cc3ccccc3C2=O)c1,-5.3%
13,O=C(NNC1=C(C(=O)C(F)(F)F)CCC1)c1ccc(Cl)cc1,19.2%
14,Cc1ccc(C(=O)CSc2nc(C)cc(=O)[nH]2)cc1,-3.4%
15,COCCn1c(C)cc(C(=O)CSc2nc3ccccc3s2)c1C,54%
16,Cc1ccccc1NC(=O)c1ccc(NS(=O)(=O)c2cc(C(C)(C)C)cc(C)c2C)cc1,-29.6%
17,O=C(O)CSCC(=O)NCc1csc2ccc(Cl)cc12,0.3%
18,CC1Cc2ccccc2N1c1ncnc2nc[nH]c12 (stereo not given),71.8% (active)
19,Cc1oc2c(c(C)cc3oc(=O)c(CC(=O)N[C@@H](CC(C)C)C(=O)O)c(C)c32)c1C,-2.2%
20,N#CC(C#N)=c1ccc2c(c1)N1C3=C(CCCC3)CC3CCCCC31N=2 (stereo not given),7%
21,Cc1cc(C)c2c(N)c(C(=O)c3ccc(Cl)cc3)sc2n1,6.3%
22,COCCc1nnc(NC(=O)C23CC4CC(CC(C4)C2)C3)s1,-34.2%
23,CCOC(=O)C(=Cc1c[nH]c2ccc(S(=O)(=O)N(C)C)cc12)C(=O)OCC,43.9% (active)
24,CC(C)C(=O)NC(NC(=S)Nc1ccc(S(N)(=O)=O)cc1)C(Cl)(Cl)Cl (stereo not given),-3.2%

row,Compound,inhibition
1,COc1cccc(/C=C/C(=O)c2ccc(NC3=NCCCS3)cc2)c1,-44.4%
2,CCCNC(=O)COC(=O)CCC(=O)c1cccs1,-7.8%
3,COC(=O)c1sccc1NC(=O)/C=C/C(=O)O,-34.3%
4,CCOc1ccc2c(c1)OC(c1ccc(OC)cc1)(C(F)(F)F)NC2=O (stereo not given),-30.6%
5,CC(C)(C)NC(=O)C(c1ccccc1)N(Cc1ccco1)C(=O)c1csnn1 (stereo not given),-0.4%
6,COc1cc(-c2nc(-c3ccccn3)no2)cc(OC)c1OC,-30.9%
7,Cc1ccc2c(c1)sc1ncc(NC(=O)c3ccc(F)cc3)c(=O)n12,-34.8%
8,O=c1c(Cl)c(NCCCO)cnn1-c1nc2ccccc2[nH]1,10.3%
9,Cc1cc(C)c2nc(NC(=O)c3ccc([N+](=O)[O-])o3)sc2c1,37.8%
10,COc1ccc(NC(=O)C(NC(=O)c2ccc(=O)[nH]c2)c2ccccc2)cc1 (stereo not given),-7.3%
11,O=C(O)CSc1cc(NS(=O)(=O)c2ccc(Br)cc2)c2ccccc2c1O,5.8%
12,COc1ccccc1C(=O)N1CCN(c2cccc(Cl)c2)CC1,33.8%
13,CCCS(=O)(=O)N1CCC(C(=O)c2cccc(C(F)(F)F)c2)CC1,-5.7%
14,CC(C)CCN1CCN(Cc2cccn2-c2nccs2)CC1CCO (stereo not given),-20.1%
15,COc1ccc(Cc2nc3ccc(C(=O)NC(C)c4cnn(C)c4)cc3o2)cc1 (stereo not given),-4.3%
16,CSc1ccccc1OCc1cc(C(=O)N2CCC(Oc3cccnc3)CC2)no1,-30.2%
17,CCCCNS(=O)(=O)c1ccc2nc(SCC(=O)c3ccc(C#N)cc3)[nH]c2c1,-14.8%
18,O=C(COc1ccc(Cl)cc1)Nc1ncc([N+](=O)[O-])s1,73.5% (active)
19,COc1ccc2cc(C(=O)/C=C/c3cc(OC)c(OC)c(OC)c3)ccc2c1,52.7%
20,CCCCn1c(SCC(=O)Nc2nnc(C)s2)nc2c1c(=O)n(C)c(=O)n2C,6.2%
21,O=C(CCCN1C(=O)/C(=C/c2cccs2)SC1=S)Nc1ccccc1O,-2%
22,C=CCn1c(=O)c2ccccc2n2c(SC(C)C(N)=O)nnc12 (stereo not given),-5.9%
23,COc1ccc(C)cc1Nc1n[n+](-c2ccccc2)c(-c2ccc(NC(C)=O)cc2)s1,-19%
